From PubChem BioAssay (Tox21) come the findings set out here.

Inconclusive results are not listed. A call without a number means that no potency is given here. Unmarked numbers belong to inactive results. Active and inactive are the calls of the source. The call rests on the fitted dose curve; in most records, active means well fitted activation curve with a large enough effect in the signal ratio in the repeat runs (not every such curve was filed as active); inconclusive means weak or mixed curves, or effect the other way; inactive means flat fitted curve, though single readings scatter; the % refers to the signal ratio.

Chain of Estrogen receptor beta (Homo sapiens) (Q92731 whole entry, looked up): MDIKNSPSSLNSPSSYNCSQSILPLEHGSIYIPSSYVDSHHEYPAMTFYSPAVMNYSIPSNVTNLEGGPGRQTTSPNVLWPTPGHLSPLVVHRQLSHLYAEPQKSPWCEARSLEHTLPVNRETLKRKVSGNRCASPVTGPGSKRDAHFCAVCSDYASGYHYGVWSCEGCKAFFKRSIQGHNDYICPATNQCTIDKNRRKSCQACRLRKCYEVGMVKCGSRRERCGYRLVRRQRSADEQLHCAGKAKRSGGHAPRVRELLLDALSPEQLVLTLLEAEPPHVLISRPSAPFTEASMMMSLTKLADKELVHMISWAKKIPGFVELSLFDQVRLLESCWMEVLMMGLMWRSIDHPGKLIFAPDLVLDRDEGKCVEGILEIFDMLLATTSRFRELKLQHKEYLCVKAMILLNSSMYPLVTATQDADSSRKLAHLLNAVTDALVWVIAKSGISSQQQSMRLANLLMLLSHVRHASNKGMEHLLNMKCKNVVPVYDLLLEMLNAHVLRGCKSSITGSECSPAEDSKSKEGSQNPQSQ

The target in the assay is Estrogen receptor beta (Homo sapiens) (UniProt Q92731). Description: qHTS assay to identify small molecule agonists of the estrogen receptor beta (ER-beta) signaling pathway (AID 1259377). The note with it: ER-beta-UAS-bla HEK293T, beta-lactamase FRET ratio, 16 h; series mostly up to 92.4 µM. From the text:
U.S. Tox21 Program National Center for Advancing Translational Sciences [NCATS] NIH Chemical Genomics Center [NCGC] U.S. Environmental Protection Agency [EPA] National Institutes of Environmental Health Sciences [NIEHS] National Toxicology Program [NTP] U.S. Food and Drug Administration [FDA] Tox21 Assay Overview: Estrogen receptor (ER), a nuclear hormone receptor, plays an important role in development, metabolic homeostasis and reproduction. Two subtypes of ER, ER-alpha and ER-beta, have similar expression patterns with some uniqueness in both types. Endocrine disrupting chemicals (EDCs) and their interactions with steroid hormone receptors like ER causes disruption of normal endocrine function. To identify the compounds that activate ER signaling, an ER beta-UAS-bla GripTite cell line (Life technologies, Madison, WI, USA) containing a beta-lactamase reporter gene under the control of an Upstream Activator Sequence (UAS) was used to screen Tox21 10K compound library.
Tox21 Assay Protocol Summary: ER-beta-UAS-bla HEK293T cells were dispensed at 2,000 cells/5 uL of assay medium containing 2% charcoal stripped FBS per well into black wall/clear-bottom 1536-well plates using a Multidrop Combi (ThermoFisher Scientific, Waltham, MA) dispenser. After the assay plates were incubated at a 37C and 5% CO2 for 6 hr, 23 nL of compounds dissolved in DMSO, positive controls or DMSO only was transferred to the assay plate by a Pintool station (Kalypsys, San Diego, CA). The plates were incubated at 37C and 5% CO2 for 16 hr. Then 1 uL of LiveBLAzerTM B/G FRET substrate was added using a BioRAPTR FRD (Flying Reagent Dispenser, Aurora Discovery, San Diego, CA). After the plates were incubated at room temperature for 2 hours, fluorescence intensity was measured by an Envision plate reader (PerkinElmer, Shelton, CT).
With `CCCCCCCCCCCC[N+](C)(C)CCCS(=O)(=O)[O-]`, the Potency result was “inactive”.

Regarding `Cc1cc(S(=O)(=O)O)ccc1N=Nc1c(O)ccc2ccccc12`, the Potency result is “inactive”.

Turning to `CC(C)(C)C(=O)C(Oc1ccc(Cl)cc1)n1ccnc1` (stereo not given), the Potency result was “inactive”.

Turning to `CCOC(=O)C(C)Oc1ccc(Oc2nc3ccc(Cl)cc3o2)cc1` (stereo not given), the Potency entry was “inactive”.

Consider `Nc1nccs1`, for which the Potency result was “inactive”.

`CC(=O)Nc1ccc(N)cc1`: the Potency entry was “inactive”.

With `CN(C(=O)C(Cl)Cl)c1ccc(OC(=O)c2ccco2)cc1`, the Potency result was “inactive”.

`O=S(=O)(c1ccccc1)c1ccc(Cl)cc1`: the Potency entry is “inactive”.

In the case of `CO[Si](C)(OC)OC`, the Potency entry was “inactive”.

Regarding `OC/C(Br)=C(\Br)CO`, the Potency result was “inactive”.

With `COCCOC`, the Potency result was “inactive”.

Consider `CN1Cc2cc(C(=O)N3CCC(C4CCNCC4)CC3)ccc2N[C@@H](CC(=O)O)C1=O`, for which the Potency entry is “inactive”.

Regarding `CCCCOC(=O)CCS`, the Potency result was “inactive”.

Regarding `CN1CCN(c2c(F)cc3c(=O)c(C(=O)O)cn4c3c2OCN4C)CC1`, the activation is -0.625% [at 19 µM].

`C[N+]1(C)CCC(=C(c2ccccc2)c2ccccc2)CC1`: the Potency entry is “inactive”.

Turning to `CC(C)(C)CC(C)(C)c1ccc(OCCO)cc1`, the Potency result is “inactive”.

Turning to `CO[C@H]1C=CO[C@@]2(C)Oc3c(C)c(O)c4c(O)c(c5c(c4c3C2=O)=NC2(CCN(CC(C)C)CC2)N=5)NC(=O)/C(C)=C\C=C/[C@H](C)[C@H](O)[C@@H](C)[C@@H](O)[C@@H](C)[C@H](OC(C)=O)[C@@H]1C`, the Potency result is “inactive”.

As for `CCOCCn1c(C2CCN(CCc3ccc(C(C)(C)C(=O)O)cc3)CC2)nc2ccccc21`, the Potency result is “inactive”.

Consider `C=CC(=O)NCOCC(C)C`, for which the Potency entry was “inactive”.

`O=C1OCCN1/N=C/c1ccc([N+](=O)[O-])o1`: the Potency entry was “inactive”.

Take `c1cnc2c(n1)CCCC2`: the Potency result is “inactive”.

In the case of `CC(=O)OCC(=O)[C@@]12OC(C)(C)O[C@@H]1C[C@H]1[C@@H]3C[C@H](F)C4=CC(=O)C=C[C@]4(C)[C@@]3(F)[C@@H](O)C[C@@]12C`, the Potency result is “inactive”.

Turning to `C[C@@H]1C[C@H]2[C@@H]3CCC4=CC(=O)C=C[C@]4(C)[C@@]3(F)[C@@H](O)C[C@]2(C)[C@H]1C(=O)CO`, the Potency entry is “inactive”.

For the compound `CCC(Cc1ccccc1)(C(=O)c1ccc(N2CCOCC2)cc1)N(C)C` (stereo not given), the Potency entry was “inactive”.

On to `Cc1ccc(S)cc1`, for which the Potency result is “inactive”.

For `CC1CC(O)CC(C)(C)C1` (stereo not given), the Potency entry is “inactive”.

Regarding `Cc1ccc(/C=N/n2c(-c3ccccc3)csc2=S)cc1`, the Potency result is “inactive”.

`O=C(CCCN1CCC(O)(c2ccc(Br)cc2)CC1)c1ccc(F)cc1`: the Potency entry was “inactive”.

Regarding `CCCOC(=O)c1ccc(N)cc1`, the Potency result is “inactive”.

Turning to `CC1=C(C=O)C(C)(C)CCC1`, the Potency result was “inactive”.

Turning to `CCc1c2c(nc3ccc(OC(=O)N4CCC(N5CCCCC5)CC4)cc13)-c1cc3c(c(=O)n1C2)COC(=O)[C@]3(O)CC`, the Potency entry was “inactive”.

As for `Cc1ccnc2ccccc12`, the Potency entry was “inactive”.

Turning to `N#C/C(=C1\SCC(c2ccccc2Cl)S1)n1ccnc1` (stereo not given), the Potency entry was “inactive”.

As to `Oc1cc(O)c(Cl)cc1Cl`, the Potency entry is “inactive”.

Regarding `C=CCCCCCCCCCCCCCCCC`, the activation is -1.08% [at 8.39 µM].

As for `O=C(Nc1ccc([N+](=O)[O-])cc1)Nc1ccc([N+](=O)[O-])cc1`, the Potency entry is “inactive”.

Take `CCN(CC)CCNC(=O)c1ccc(NC(C)=O)cc1`: the Potency result is “inactive”.

As to `C=CC(C)=CCC=C(C)C`, the Potency entry was “inactive”.

`NC(=O)N(O)[C@@H]1C=C[C@H](Oc2cccc(Oc3ccc(F)cc3)c2)C1`: the Potency result is “inactive”.

As for `N#C/C(=C1/SC[C@@H](c2ccc(Cl)cc2Cl)S1)n1ccnc1`, the Potency result was “inactive”.
